From PubChem BioAssay come the findings set out here.

Broadly, the inhibition is the relative decrease from the control value, in per cent.

For experiment [1], the target named is NAD(+) hydrolase SARM1 (Homo sapiens) (UniProt Q6SZW1). As to the kind of experiment: SARM1 TIR NADase inhibitors, cell lysate, NAD-Glo luminescence (AID 1508614;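 active means compound whose remaining NAD level is above about 45 nM, limit read from the data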). As to conditions: SAM-TIR HEK293T lysate NADase, at 1 µM, stronger effect = higher value.
NAD(+) hydrolase SARM1 (Homo sapiens), sequence (Q6SZW1 whole entry, looked up): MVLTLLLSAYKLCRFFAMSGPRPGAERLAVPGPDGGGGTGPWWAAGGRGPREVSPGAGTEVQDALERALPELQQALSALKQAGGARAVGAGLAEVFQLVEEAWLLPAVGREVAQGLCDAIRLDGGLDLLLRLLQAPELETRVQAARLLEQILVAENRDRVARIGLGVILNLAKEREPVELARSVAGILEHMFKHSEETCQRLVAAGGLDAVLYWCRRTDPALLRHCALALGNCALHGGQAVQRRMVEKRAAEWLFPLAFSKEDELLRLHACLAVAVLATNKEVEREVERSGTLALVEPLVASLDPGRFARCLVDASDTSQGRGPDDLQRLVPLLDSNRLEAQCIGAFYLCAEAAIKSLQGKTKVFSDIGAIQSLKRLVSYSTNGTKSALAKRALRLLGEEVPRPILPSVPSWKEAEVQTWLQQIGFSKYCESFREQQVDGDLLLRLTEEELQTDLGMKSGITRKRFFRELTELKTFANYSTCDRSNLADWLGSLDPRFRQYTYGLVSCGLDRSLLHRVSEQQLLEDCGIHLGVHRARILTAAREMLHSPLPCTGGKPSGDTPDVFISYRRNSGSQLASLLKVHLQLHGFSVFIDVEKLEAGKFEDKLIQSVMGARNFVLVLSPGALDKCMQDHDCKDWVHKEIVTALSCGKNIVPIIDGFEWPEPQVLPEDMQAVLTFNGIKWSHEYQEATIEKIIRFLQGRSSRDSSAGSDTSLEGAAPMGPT
The nature of experiment [2]: LFS_MB_P medulloblastoma growth inhibition, cell-based, chromothripsis tumors, cisplatin or BGB combos (AID 1671449).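 Further: cells exposed for 96 hours; 0% = vehicle DMSO and 100% = killing by high DMSO.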 As to conditions: LFS_MB_P medulloblastoma cells.
Experiment [3] is described as follows: HDN33 neuroblastoma growth inhibition, cell-based, chromothripsis tumors, cisplatin or BGB combos (AID 1671450).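 Further: cells exposed to compound for four days; 0% = vehicle DMSO and 100% = cell killing by high DMSO.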 As to conditions: HDN33 neuroblastoma cells, stronger effect = higher value.
Experiment [4] can be described thus: ICB984 medulloblastoma cell growth inhibition, synergistic combos for chromothripsis tumors, cisplatin or BGB combos (AID 1671451; call rule not given here;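 further: cells exposed for 96 hours before readout; 0% = vehicle DMSO and 100% = killing by high DMSO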). As to conditions: ICB984 medulloblastoma cells, drug combinations, stronger effect = higher value.
Experiment [5] in a line: LFS_MB_1R medulloblastoma cell growth inhibition, synergistic combos for chromothripsis tumors, cisplatin or BGB combos (AID 1671452).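 Further: cells exposed for 96 hours before readout.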 The following applies: LFS_MB_1R medulloblastoma cells, stronger effect = higher value.
Experiment [6] can be described thus: HTB85 osteosarcoma cell growth inhibition, synergistic combos for chromothripsis tumors, BGB or cisplatin IC20 combos (AID 1671453).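 Further: cells exposed for 96 hours before readout; 0% = vehicle DMSO and 100% = high DMSO killing control.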 As to conditions: HTB85 osteosarcoma cells, drug combinations, stronger effect = higher value.
Experiment [7] can be described thus: CRL2098 osteosarcoma cell growth inhibition, synergistic combos for chromothripsis tumors, BGB or cisplatin IC20 combos (AID 1671454).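 Further: cells exposed for 96 h before readout; 0% = vehicle DMSO and 100% = killing by high DMSO.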 The following applies: CRL2098 osteosarcoma cells, drug combinations, stronger effect = higher value.
A short description of experiment [8]: HD-MB03 medulloblastoma cell growth inhibition, synergistic combos for chromothripsis tumors, BGB or cisplatin IC20 combos (AID 1671455; in the data active means inhibition above about 83%;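 further: 0% = vehicle DMSO and 100% = high DMSO as cytotoxic control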). The following applies: HD-MB03 medulloblastoma cells, stronger effect = higher value.
Experiment [9] is described as follows: UWB1.289 ovarian carcinoma cell growth inhibition, synergistic combos for chromothripsis tumors, BGB or cisplatin combos (AID 1671456).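 Further: cells exposed to compound for four days; 0% = vehicle DMSO and 100% = killing by high DMSO.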 The following applies: UWB1.289 ovarian carcinoma cells, stronger effect = higher value.
A short description of experiment [10]: LFS_MB_2R medulloblastoma cell growth inhibition, synergistic combos for chromothripsis tumors, cisplatin combos (AID 1671457).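 Further: cells exposed to compound for four days before readout.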 As to conditions: LFS_MB_2R medulloblastoma cells, stronger effect = higher value.
The nature of experiment [11]: MDA-MB-436 breast carcinoma cell growth inhibition, synergistic combos for chromothripsis tumors, BGB or cisplatin combos (AID 1671458; call rule not given here;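 further: cells exposed for 96 hours; 0% = vehicle DMSO and 100% = killing by high DMSO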). As to conditions: MDA-MB-436 breast carcinoma growth inhibition, drug combinations, stronger effect = higher value.
Experiment [12] is described as follows: UWB1.289_BRCA1 ovarian cancer growth, cell-based, BGB or cisplatin combinations (AID 1671459). The following applies: UWB1.289 BRCA1 ovarian carcinoma, drug combinations, stronger effect = higher value.
Experiment [13] can be described thus: human astrocyte viability loss, single and combined drugs, cytotoxicity control for chromothriptic childhood tumor combination screen, cell-based, BGB or cisplatin IC20 combos (AID 1671460).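 Further: cells exposed to compounds for 96 hours before viability readout; 0% = vehicle and 100% = killing control.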 As to conditions: Human astrocytes, drug combinations, stronger effect = higher value.
A short description of experiment [14]: growth inhibition of BT084 medulloblastoma cells, cell-based, ICGC_MB145, cisplatin and BGB IC40 combos (AID 1671461).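 Further: cells exposed to drugs for 96 hours; 0% = vehicle DMSO and 100% = high DMSO full killing control.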 As to conditions: drug combinations, stronger effect = higher value.
The nature of experiment [15]: growth inhibition of RCMB18 medulloblastoma cells, cell-based, cisplatin and BGB IC40 combos (AID 1671462).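 Further: cells exposed to compound for four days.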 The following applies: stronger effect = higher value.
The nature of experiment [16]: growth inhibition of CRL1545 osteosarcoma cells, cell-based, cisplatin and BGB IC20 combos (AID 1671464).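 Further: cells exposed to compound for 96 hours before readout; 0% = vehicle DMSO and 100% = high DMSO killing control.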 The following applies: stronger effect = higher value.
Experiment [17] concerns the target Mitogen-activated protein kinase 7 (Homo sapiens) (UniProt Q13164). The experiment can be described thus: ERK5 transactivation activators in reporter cells, primary screen, cell-based, HTS (AID 1508626;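 active means luciferase signal above three times the same-plate solvent-only control wells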;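 further: luciferase driven by Gal4-ERK5 fusion binding five Gal4 sites before minimal TATA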). The following applies: HeLa Gal4-ERK5 transactivation, 18 h, at 5 µM, stronger effect = higher value.
[18] abbreviates: measured here: combination with BGB IC40, at 0.05 µM.
Where [19] appears, read: measured here: with BGB IC20 combination, at 0.5 µM.
The mark [20] stands for this setting: measured here: with cisplatin IC20 combination, at 0.5 µM.
Where [21] appears, read: measured here: combination with cisplatin, at 0.5 µM.
Setting [22] is: measured here: combination with cisplatin, at 5 µM.

Activity calls are given as the source filed them. Unless noted, no stated cut-off is given here; in the data, active means inhibition above about 80%; inactive means the rest.

Mitogen-activated protein kinase 7 (Homo sapiens), sequence (Q13164 whole entry, looked up, the tested form may be a part): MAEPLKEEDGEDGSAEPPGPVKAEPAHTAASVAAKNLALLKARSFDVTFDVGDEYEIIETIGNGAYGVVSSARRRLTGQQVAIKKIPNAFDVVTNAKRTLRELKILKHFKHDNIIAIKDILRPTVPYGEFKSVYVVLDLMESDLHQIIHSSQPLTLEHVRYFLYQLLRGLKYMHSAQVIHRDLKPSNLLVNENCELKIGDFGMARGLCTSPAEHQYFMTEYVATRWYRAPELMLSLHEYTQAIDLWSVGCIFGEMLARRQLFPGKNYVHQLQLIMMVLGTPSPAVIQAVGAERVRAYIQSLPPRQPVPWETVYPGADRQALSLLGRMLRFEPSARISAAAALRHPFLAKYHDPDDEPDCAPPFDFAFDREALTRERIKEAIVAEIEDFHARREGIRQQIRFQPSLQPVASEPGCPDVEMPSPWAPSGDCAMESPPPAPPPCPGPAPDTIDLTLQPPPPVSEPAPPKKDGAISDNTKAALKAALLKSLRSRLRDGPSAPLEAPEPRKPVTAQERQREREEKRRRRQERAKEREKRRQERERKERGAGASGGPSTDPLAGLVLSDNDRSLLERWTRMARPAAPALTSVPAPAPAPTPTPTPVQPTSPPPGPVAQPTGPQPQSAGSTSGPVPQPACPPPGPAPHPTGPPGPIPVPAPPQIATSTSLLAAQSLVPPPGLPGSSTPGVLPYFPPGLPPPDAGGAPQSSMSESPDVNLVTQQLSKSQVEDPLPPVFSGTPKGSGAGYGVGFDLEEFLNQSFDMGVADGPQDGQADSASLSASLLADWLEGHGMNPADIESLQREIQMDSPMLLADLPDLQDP

On to `C=CC1=C(C)C2=CC3=NC(=C(CC(=O)O)C4=NC(=C(C)C4=C(O)O)C=c4[nH]c(c(C)c4CC)=CC1=N2)C(CCC(=O)O)C3C` (stereo not drawn), for which the remaining NAD in experiment [1] was 10 nM (inactive). In addition, the inhibition in [2] (at 0.5 µM, stronger effect = higher value) is -22.2% (inactive); in experiment [2] (measured here: combination with BGB IC20, at 0.005 µM), -27.4%; in experiment [2] (measured here: combination with BGB IC40, at 0.005 µM), -20.4%; in [2] (setting [18]), -7.95%; in experiment [2] (measured here: combination with cisplatin, at 0.5 µM, stronger effect = higher value) it was -18.8%; in experiment [2] (measured here: combination with cisplatin, at 5 µM, stronger effect = higher value), -59.6%. Moreover, the inhibition in experiment [3] (BGB combo, at 5 µM) is -5.94%; in experiment [3] (at 0.5 µM) it was -6.06% (inactive); in experiment [3] (cisplatin combo, at 5 µM) it was 3.3%; in experiment [3] (setting [19]), -2.85%; in experiment [3] (setting [20]), 8.33%; in experiment [3] (single agent, at 5 µM), 10.4%. The inhibition is -23.1% in experiment [4] (BGB IC20 combo, at 0.005 µM); -25.1% in experiment [4] (BGB IC40 combo, at 0.005 µM); -20% in [4] (BGB IC40 combo, at 0.05 µM); -26.5% (inactive) in experiment [4] (at 0.5 µM); -20% in experiment [4] (cisplatin combo, at 0.05 µM); -42.5% in experiment [4] (cisplatin combo, at 0.5 µM). Besides, the inhibition was -25.5% in [4] (cisplatin combo, at 5 µM); 5.39% in experiment [4] (measured here: 5 uM single agent, at 5 µM); -18.3% (inactive) in [5] (at 0.5 µM); -22.1% in experiment [5] (setting [18]); -13.2% in [5] (setting [21]); -2.96% in experiment [5] (setting [22]). Further, the inhibition in experiment [6] (at 0.5 µM) was -16.7% (inactive); in [6] (measured here: with BGB IC20, at 0.5 µM), -29.2%; in [6] (measured here: with BGB IC20, at 5 µM), -11.5%; in experiment [6] (measured here: with cisplatin IC20, at 0.5 µM), -27.9%; in experiment [6] (measured here: with cisplatin IC20, at 5 µM) it was -1.9%; in [6] (single agent, at 5 µM), 1.12%. Further, the inhibition in experiment [7] (at 0.5 µM) is -39.9% (inactive); in experiment [7] (measured here: combination with BGB at IC20, at 0.5 µM), -14.4%; in experiment [7] (measured here: combination with cisplatin at IC20, at 0.5 µM), -71.5%; in experiment [8] (at 0.5 µM), -9.12% (inactive); in experiment [8] (measured here: combo with BGB at IC20, at 0.5 µM) it was -0.977%; in experiment [8] (measured here: combo with cisplatin at IC20, at 0.5 µM), -18.8%. In addition, the inhibition in experiment [9] (at 0.5 µM) is -0.22% (inactive); in experiment [9] (measured here: inhibition with BGB combination, at 0.05 µM), -17.7%; in [9] (measured here: inhibition with cisplatin combination, at 0.05 µM), -4.64%; in experiment [10] (at 0.5 µM), -20% (inactive); in [10] (setting [21]) it was -3.5%; in experiment [10] (setting [22]) it was -14.7%. The inhibition in [11] (at 0.5 µM) is -19% (inactive); in experiment [11] (measured here: BGB combination, at 0.5 µM) it was -19.5%; in experiment [11] (measured here: BGB combination, at 5 µM), -14.7%; in experiment [11] (measured here: cisplatin combination, at 0.5 µM) it was -36.2%; in [11] (measured here: cisplatin combination, at 5 µM), -11.5%; in experiment [12] (BGB combination, concentration series, at 5 µM), 12.6%. The inhibition was -3.06% (inactive) in [12] (at 0.5 µM); 10.4% in experiment [12] (cisplatin combination, concentration series, at 5 µM); -8.5% (inactive) in experiment [13] (at 0.5 µM); -9.9% in [13] (measured here: combo with BGB IC20, at 0.5 µM); -17.9% in experiment [13] (measured here: combo with cisplatin IC20, at 0.5 µM); -4.34% (inactive) in experiment [14] (at 0.5 µM). Also, the inhibition in experiment [14] (cisplatin combination, at 0.5 µM) was 3.74%; in experiment [14] (cisplatin combination, at 5 µM), -40.8%; in experiment [14] (measured here: BGB IC40 combination 0.05 uM, at 0.05 µM) it was -3.49%; in experiment [14] (single agent, at 5 µM) it was -10.5%; in experiment [15] (at 0.5 µM), -15.6% (inactive); in [15] (cisplatin combo, at 5 µM), 30.7%. Besides, the inhibition is -38.7% in [15] (measured here: BGB IC40 combination, at 0.05 µM); -5.59% in experiment [15] (setting [21]); -26.5% in [15] (single agent, at 5 µM); -23.9% (inactive) in experiment [16] (at 0.5 µM); 2.58% in experiment [16] (setting [19]); -37.1% in experiment [16] (setting [20]). In addition, the inhibition in experiment [16] (single agent, at 0.05 µM) turned out to be 3.9%; in [16] (single agent, at 5 µM), 17%.
For `O=C(O)C1=C(CSc2nnnn2CS(=O)(=O)O)CS[C@@H]2[C@H](NC(=O)[C@H](O)c3ccccc3)C(=O)N12`, the remaining NAD in experiment [1] was 10 nM (inactive). Further, the luciferase signal in experiment [17] was 84 AU (inactive).
Take `Cc1cccc2c3c(ccc12)C1=C(C(=O)C3=O)[C@@H](C)CO1`: the luciferase signal in experiment [17] was 156 AU (inactive).
Same read-out and setting: the figure for `CCCCCCCCCCCCCCC(C(=O)O)C(O)(CC(=O)OC)C(=O)O` (stereo not drawn) is 64 AU (inactive); for `CCC(=O)OCC(=O)[C@@]1(OC(=O)CC)[C@H](C)CC2C3C(Cl)CC4=CC(=O)C=C[C@]4(C)C3C(O)C[C@@]21C` (stereo partly drawn) it is 108 AU (inactive); for `CC1(C)CCCC2(C)C3C(O)CC2(C)C(O)C31` (stereo not drawn) it is 64 AU (inactive).
On the same count and under the same terms, the figure for `C[C@@H]1CC[C@@]2(OC1)O[C@H]1C[C@H]3[C@@H]4CC[C@@H]5C[C@@H](O)CC[C@]5(C)[C@H]4CC[C@]3(C)[C@H]1[C@@H]2C` is 20 AU (inactive).
As to `CCCCC/C=C/CCC(=O)N[C@H]1[C@H](Oc2c3cc4cc2Oc2ccc(cc2Cl)[C@@H](O[C@@H]2O[C@H](CO)[C@@H](O)[C@H](O)[C@H]2NC(C)=O)[C@@H]2NC(=O)[C@H](NC(=O)[C@@H]4NC(=O)[C@H]4NC(=O)C(Cc5ccc(c(Cl)c5)O3)NC(=O)[C@@H](N)c3ccc(O)c(c3)Oc3cc(O)cc4c3)c3ccc(O)c(c3)-c3c(OC4O[C@H](CO)[C@@H](O)[C@H](O)[C@@H]4O)cc(O)cc3[C@@H](C(=O)O)NC2=O)O[C@H](CO)[C@@H](O)[C@@H]1O` (stereo partly drawn), the luciferase signal in experiment [17] was 52 AU (inactive).
With `C[C@H]1[C@@H](O)O[C@@H]2O[C@@]3(C)CC[C@H]4[C@H](C)CC[C@@H]1[C@@]24OO3`, the luciferase signal in [17] is 52 AU (inactive).
